Screens as filed in PubChem BioAssay.
Giardia FBPA inh = inhibitors of Giardia lamblia fructose-1,6-bisphosphate aldolase; A8B2U2; 0.71% of 290,000 active; Potency, µM (series often up to 59.6 µM), for the others: at the highest dose activity, negative = inhibition, most hits filed as inhibitors; purified Giardia FBPA; note: potency is the fitted concentration of half-maximal effect; % is set by controls: 0 for no effect and ±100 for the full control effect; nearly all actives have a fitted effect of over 55% in size
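40 nM FBPA preincubated 10 min at RT with compound (up to 57.5 uM final), then substrate plus GAPDH/TPI/NAD/arsenate coupling and diaphorase/resazurin added. Fluorescence read after 20 min at RT, 525/598 nm.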
RE007 growth inh = less growth of the S. pombe RE007 Vpr strain; S. pombe RE007 Vpr strain, BacTiter-Glo ATP luminescence, 24 h; Potency, µM (doses to about 92.2 µM), inactives show top-dose activity change, negative = less growth, actives largely listed as inhibitors; 0.21% of 360,000 active; AID 651644; active = well fitted falling curve with a large enough effect; inconclusive = small, poorly fitted or top-dose-only effect; inactive = no such curve, though single readings can be large or run the other way; note: potency is the fitted concentration of half-maximal effect; % is set by controls: 0 for no effect and ±100 for the full control effect; nearly all actives have a fitted effect of over 50% in size
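Fission yeast RE007 carrying one integrated HIV-1 vpr copy, seeded at OD 0.01 in PMG+AL medium with 23 nL pinned compound. Grown 24 h at 30 degrees; viability read by BacTiter-Glo luminescence after 5 min.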
Shiga inhibitor = Shiga toxin inhibition. Vero cells, Shiga toxin protein synthesis inhibition reporter. inhibition, % at 38.7 µM. 9.2% of 290,000 active; in the data active = inhibition mostly above about 28%, no sharp cut-off; inactive = mostly below about 43%; note: 0% is about no effect
Tb PYK inh = T. brucei pyruvate kinase inhibition | Potency, µM (doses to about 76.8 µM), for the others: top-dose activity, negative = inhibition, usual class: inhibitors | 0.12% of 410,000 active | Q57TT1 | TbPYK enzyme, Kinase-Glo Plus ATP luminescence, 45 min; note: potency is the fitted concentration of half-maximal effect; % is set by controls: 0 for no effect and ±100 for the full control effect; nearly all actives have a fitted effect of over 50% in size
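Screened from lowest to highest concentration, compounds were pinned into TbPYK/substrate mixtures, and ADP (130 uM final) was added. Plates sat at room temperature for 45 min prior to Kinase-Glo Plus detection by luminescence.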
LmPK inh = LmPK (Leishmania mexicana) enzyme inhibition | Q27686 | purified LmPK, Kinase-Glo ATP luminescence, 1 h | Potency, µM (titrated, usually from 57.5 µM), for the others: top-dose activity change, negative = inhibition, hits mostly inhibitors | 0.37% of 290,000 active | AID 1721; note: potency is the fitted concentration of half-maximal effect; % is set by controls: 0 for no effect and ±100 for the full control effect
Target sequence (Q27686 whole entry, looked up): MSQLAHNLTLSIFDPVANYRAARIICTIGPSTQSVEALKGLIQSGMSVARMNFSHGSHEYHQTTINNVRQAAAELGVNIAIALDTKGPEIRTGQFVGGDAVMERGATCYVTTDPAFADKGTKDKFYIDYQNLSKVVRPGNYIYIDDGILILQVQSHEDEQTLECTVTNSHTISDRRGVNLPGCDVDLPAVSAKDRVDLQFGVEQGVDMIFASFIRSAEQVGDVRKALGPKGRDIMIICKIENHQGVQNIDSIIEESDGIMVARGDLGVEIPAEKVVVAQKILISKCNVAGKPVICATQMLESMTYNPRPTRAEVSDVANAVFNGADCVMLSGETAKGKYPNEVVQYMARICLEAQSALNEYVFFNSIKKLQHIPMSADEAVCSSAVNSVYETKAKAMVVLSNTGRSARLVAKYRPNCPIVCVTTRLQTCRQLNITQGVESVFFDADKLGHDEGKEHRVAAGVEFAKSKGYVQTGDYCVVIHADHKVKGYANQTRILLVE
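In 50 mM imidazole pH 7.2 with 7 mM MgCl2, LmPK (0.1 nM) turned over PEP (0.5 mM) and ADP (0.1 mM) for 1 h at room temperature. Luciferase read-out of ATP.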
Cycloheximide cs = counter-screen hit for Shiga toxin inhibitors, cycloheximide. 12% of 300,000 active. cell reporter, cycloheximide protein synthesis inhibition counterscreen. max response, %; in the data active = max response mostly above about 13%, no sharp cut-off; inactive = mostly below about 14%; note: read at 38.3 µM for the half of the compounds with a filed dose; 0% is about no effect
Numbers without * were called inactive; [ ] = another dose, or the depositor's remark. The entries come from a sample that favours hits as a whole. Unless noted, calls come from the whole dose curve; as a rule, active = well fitted curve in the direction sought with a large enough effect; inconclusive = small, poorly fitted or top-dose-only effect, or another doubt; inactive = no such curve, though single readings can be large; an effect the other way counts as inactive or inconclusive.

Screening O=C1C[C@@H](O)[C@@H](O)[C@@H]2[C@H]3C(=O)N(c4ccc(F)cc4F)C(=O)[C@@H]3CC[C@@H]12 returned Giardia FBPA inh 2%[12.9 µM].
Cc1c(C)n(Cc2ccccc2)c2ccc(C(=O)NCCc3ccccc3Cl)cc12 was read as Tb PYK inh 4%[15.4 µM].
`Cc1cccc(C(=O)Nc2ccccc2C(=O)OCC(=O)Nc2ccc(C#N)cc2)c1` gave Giardia FBPA inh 0%, Shiga inhibitor 55*, Tb PYK inh 2%, LmPK inh 1% and Cycloheximide cs 46*.
O=C(Nc1ccc(CN2CCCCC2)cc1)c1cccc(Br)c1 was read as Giardia FBPA inh -8%, RE007 growth inh 2%, Shiga inhibitor 42*, Tb PYK inh -3%, LmPK inh 13% and Cycloheximide cs 21*.
`C/C(=N\NC(=O)C(N)=O)c1cccc([N+](=O)[O-])c1` gave Giardia FBPA inh inconclusive, RE007 growth inh 4%, Shiga inhibitor 16, Tb PYK inh -6%, LmPK inh 4% and Cycloheximide cs 13.
`COc1ccc(NCC(=O)N/N=C/c2ccc3c(c2)OCCO3)cc1` gave Giardia FBPA inh -4%, RE007 growth inh -12%, Shiga inhibitor 44, Tb PYK inh 8%, LmPK inh -2% and Cycloheximide cs 22*.
`Nc1ccccc1C#Cc1ccccc1` gave Giardia FBPA inh 0%, RE007 growth inh -9%, Shiga inhibitor 88*, Tb PYK inh -3%, LmPK inh -12% and Cycloheximide cs 64*.
O=C(Nc1ccc2snnc2c1)N1CCCCC1 was read as Giardia FBPA inh 1%, RE007 growth inh 6%, Shiga inhibitor 29, Tb PYK inh -4%, LmPK inh -1% and Cycloheximide cs 19*.
For CCOc1cccc(C(=O)Nc2nccs2)c1 the results were Giardia FBPA inh 4%, RE007 growth inh 6%, Shiga inhibitor 69*, Tb PYK inh 1%, LmPK inh -5% and Cycloheximide cs 30*.
`Cc1ccc2c(c1)c(=O)c(C(=O)c1ccc3c(c1)OCO3)cn2Cc1cccc(F)c1` gave Tb PYK inh -1%.
Screening C=CCNC(=S)Nc1c(C(=O)OC)[nH]c2cc(OC)ccc12 returned Giardia FBPA inh -9%, RE007 growth inh 20%, Shiga inhibitor 30, Tb PYK inh -24%, LmPK inh -20% and Cycloheximide cs 19*.
For COc1ccc(-n2nnc(C(=O)Nc3ccccc3F)c2N)cc1 the results were Tb PYK inh -2%.
`COc1cc(/C=N/Nc2ccc(Cl)c(C(=O)O)c2)ccc1OC(=O)c1ccc(F)cc1` gave Giardia FBPA inh 1%, RE007 growth inh -5%, Shiga inhibitor 23, Tb PYK inh -15%, LmPK inh -3% and Cycloheximide cs 13.
Screening CCNc1nc(NC(C)C)nc(SCCOC(=O)c2ccccc2)n1 returned Giardia FBPA inh 0%, RE007 growth inh -7%, Shiga inhibitor -10, Tb PYK inh 0%, LmPK inh 2% and Cycloheximide cs -3.
For OCCNCCCCOc1ccc(OCc2ccccc2)cc1 the results were Giardia FBPA inh 1%, RE007 growth inh 8%, Shiga inhibitor 86*, Tb PYK inh 2%, LmPK inh 1% and Cycloheximide cs 34*.
For CCc1ccc(C(=O)CSc2ncn[nH]2)cc1 the results were Giardia FBPA inh inconclusive, RE007 growth inh -4%, Shiga inhibitor 76*, Tb PYK inh inconclusive, LmPK inh -1% and Cycloheximide cs 30*.
Cc1ccc(C(=O)c2sc3nsc(C)c3c2N)cc1 was read as Giardia FBPA inh -12%, RE007 growth inh -6%, Shiga inhibitor 155*, Tb PYK inh -9%, LmPK inh -2% and Cycloheximide cs 86*.
`CCOc1cc(-c2ccccc2)nc(N)n1` gave Giardia FBPA inh 6%, RE007 growth inh -20%, Shiga inhibitor 106*, Tb PYK inh -4%, LmPK inh -14% and Cycloheximide cs 49*.
